IL-1B inflam inh = inhibitors of inflammasome signaling (IL-1 beta secretion). THP-1 LPS/ATP IL-1B secretion, AlphaLISA, 16 h; active compounds read low. activity change, % at 57.5 µM. 360,000 compounds, 4.7% hits; in the data active = activity change below about -50%; inconclusive = mostly about -30% to -49%
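Secreted IL-1B measured by AlphaLISA bead assay after 16 h compound exposure of THP-1 cells; compounds (final up to 57.5 uM) added 1 h before LPS (250 ng/mL) and ATP (1.25 mM) stimulation; lower signal means less secretion.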
DT40 TDP1 no CPT = qHTS for Inhibitors of human tyrosyl-DNA phosphodiesterase 1 (TDP1): qHTS in cells in absence of CPT; 420,000 compounds, 15% hits; DT40 Tdp1-/- hTDP1 cells, no CPT, ATP luminescence, 48 h; Potency, µM (highest dose often 46.2 µM), most hits filed as inhibitors; note: nearly all actives have a fitted effect of over 55% in size
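Compound effects on proliferation are scored in DT40 Tdp1-/-;hTDP1 cells in the absence of CPT. ATP levels (CellTiter-Glo luminescence) are recorded after a ≥48 hr, 37 °C incubation.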
DT40 TDP1 CPT = DT40-hTDP1 cell growth loss with CPT; chicken DT40 Tdp1-/-;hTDP1 cells + 20 nM CPT, ATP luminescence, 48 h; Potency, µM (series often up to 46.2 µM), hits mostly inhibitors; 420,000 compounds, 12% hits; AID 686979; note: nearly all actives have a fitted effect of over 55% in size
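Chicken DT40 Tdp1-/- cells complemented with human TDP1, 400 cells/well, exposed to compounds plus 20 nM camptothecin for at least 48 h at 37 C; viability read as ATP content by CellTiter-Glo luminescence.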
CtBP-E1A inh = inhibitors of CtBP/E1A interaction; 340,000 compounds, 0.49% hits; activity change, % (no concentration beside the values); AlphaScreen GST-E1A/His-CtBP binding, 1536-well; active compounds read low; AID 651724; in the data active = activity change below about -65%; inconclusive = mostly about -30% to -63%
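Steps: dispense buffer (Tris pH 8.0, NaCl 300 mM, TCEP 1 mM, BSA, Tween 20); add 5X protein mix (GST-E1A, His-CtBP, 125 nM each); pin 23 nL compound; 2 h at 37 °C, dark; add 5X beads (50 ug/mL); 1 h; read.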
TDP1 block = blocks human tyrosyl-DNA phosphodiesterase 1. Q9NUW8. recombinant TDP1, AlphaScreen DNA substrate cleavage. Potency, µM (series often up to 130 µM), usual class: inhibitors. 350,000 compounds, 0.28% hits. AID 485290; note: nearly all actives have a fitted effect of over 40% in size
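Compounds were preincubated with Tdp1 (1 nM final) for 15 min at room temperature before substrate (15 nM final) started a 5 min reaction; beads (10 ug/ml final) were then added for 10 min before AlphaScreen detection.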
Six1-Eya2 inh = inhibitors of human Six1/Eya2 interaction; Q15475+O00167; AlphaScreen GST-Six1/His-Eya2 binding, biochemical; active compounds read low; activity change, % (test concentration not listed); 360,000 compounds, 0.56% hits; AID 651725; in the data active = activity change below about -65%; inconclusive = mostly about -30% to -63%
Target sequence (O00167 whole entry, looked up): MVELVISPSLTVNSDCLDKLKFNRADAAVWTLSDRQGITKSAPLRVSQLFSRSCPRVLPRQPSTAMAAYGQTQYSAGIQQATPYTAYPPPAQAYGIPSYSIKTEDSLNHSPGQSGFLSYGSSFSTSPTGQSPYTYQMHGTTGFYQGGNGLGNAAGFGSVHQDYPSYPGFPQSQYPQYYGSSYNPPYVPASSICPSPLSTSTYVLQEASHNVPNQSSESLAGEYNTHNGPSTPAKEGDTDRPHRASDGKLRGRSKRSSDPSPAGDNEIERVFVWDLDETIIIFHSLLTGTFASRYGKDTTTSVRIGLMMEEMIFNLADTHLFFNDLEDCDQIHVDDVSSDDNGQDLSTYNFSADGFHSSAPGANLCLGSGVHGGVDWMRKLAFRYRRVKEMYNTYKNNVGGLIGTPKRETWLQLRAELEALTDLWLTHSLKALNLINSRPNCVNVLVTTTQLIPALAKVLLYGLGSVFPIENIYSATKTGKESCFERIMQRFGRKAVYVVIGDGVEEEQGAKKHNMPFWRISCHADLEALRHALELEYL
Target sequence (Q15475 whole entry, looked up): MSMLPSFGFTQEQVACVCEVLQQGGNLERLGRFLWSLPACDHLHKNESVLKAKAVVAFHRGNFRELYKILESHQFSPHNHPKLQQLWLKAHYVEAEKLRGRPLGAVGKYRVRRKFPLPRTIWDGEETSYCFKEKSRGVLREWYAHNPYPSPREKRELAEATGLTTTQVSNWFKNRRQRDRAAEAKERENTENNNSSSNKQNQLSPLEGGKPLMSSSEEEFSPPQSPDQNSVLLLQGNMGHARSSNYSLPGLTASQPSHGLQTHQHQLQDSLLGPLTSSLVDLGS
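AlphaScreen with GST-Six1 and His-Eya2 (5X mix: 250 nM and 500 nM), glutathione donor and nickel acceptor beads; buffer 50 mM Tris pH 8.0, 300 mM NaCl, 1 mM TCEP; 1 h at 37 C in the dark.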
Each line names hits and unclear results; the compound was inactive in the other large screens. In the library only some 18% were active in any assay of this set; here they are far more common. Unless noted, calls come from the whole dose curve; as a rule, active = well fitted curve in the direction sought with a large enough effect; inconclusive = small, poorly fitted or top-dose-only effect, or another doubt; inactive = no such curve, though single readings can be large; an effect the other way counts as inactive or inconclusive.

Cc1cc(S(=O)(=O)N2CCOCC2)ccc1OCC(=O)NCC1CCCO1 (stereo not drawn)	none
O=C(NC(Nc1ncc(S(=O)(=O)c2ccc([N+](=O)[O-])cc2)s1)(C(F)(F)F)C(F)(F)F)c1ccc(Cl)cc1	IL-1B inflam inh -76, DT40 TDP1 no CPT 15µM, DT40 TDP1 CPT inconclusive
CCOc1ccccc1CNC(=O)c1cccc(NC(=O)c2nsc3ccccc23)c1	DT40 TDP1 no CPT 5.17µM, DT40 TDP1 CPT 5.8µM (no result: IL-1B inflam inh, CtBP-E1A inh, Six1-Eya2 inh)
Cn1c2ccccc2c(=O)c2ccc(C#Cc3ccccn3)cc21	DT40 TDP1 no CPT inconclusive, DT40 TDP1 CPT inconclusive (no result: TDP1 block)
O=C(CCCN1C(=O)/C(=C/c2ccccc2Cl)SC1=S)N1CCCC1	IL-1B inflam inh -66, DT40 TDP1 no CPT 21µM, DT40 TDP1 CPT inconclusive, Six1-Eya2 inh inconclusive (no result: CtBP-E1A inh, TDP1 block)
COc1cc(SC)ccc1C(=O)NNC(=O)c1cc(C)oc1C	DT40 TDP1 no CPT 15µM, DT40 TDP1 CPT inconclusive
CC(=O)Oc1cc(C(=O)OCC(=O)N2CCc3ccccc3C2)cc(OC(C)=O)c1OC(C)=O	DT40 TDP1 no CPT 5.2µM, DT40 TDP1 CPT 4.1µM (no result: TDP1 block)
N#Cc1ccsc1NC(=O)c1ccccn1	DT40 TDP1 no CPT inconclusive, DT40 TDP1 CPT inconclusive, CtBP-E1A inh inconclusive, Six1-Eya2 inh -67
CCOc1ccc(NC(=O)CSc2nc3ccccc3c(=O)n2CCCC(=O)N2CCCC2)cc1	DT40 TDP1 CPT inconclusive
Cc1ccc(NC(=O)C(c2ccc(Cl)cc2)N2CCCCC2)cc1 (stereo not drawn)	DT40 TDP1 no CPT 13µM, DT40 TDP1 CPT 15µM
Cc1ccc(NC(=O)c2c(C)oc3ccc(O)c(CN(C)Cc4ccccc4)c23)c(C)c1	DT40 TDP1 no CPT 14.6µM, DT40 TDP1 CPT 16.4µM (no result: IL-1B inflam inh, CtBP-E1A inh, Six1-Eya2 inh)
COc1cc2c(cc1OC)CN(C(=O)COc1ccccc1C#N)CC2	IL-1B inflam inh -74, DT40 TDP1 no CPT 12µM, DT40 TDP1 CPT 21µM (no result: TDP1 block)
O=C(c1cccc(NS(=O)(=O)c2ccccc2)c1)N1CCN(c2ccccc2)CC1	DT40 TDP1 no CPT inconclusive
Cn1c(-c2cc(Cl)ccc2O)nc2c1c(=O)[nH]c(=O)n2Cc1ccccc1	DT40 TDP1 no CPT 13µM, DT40 TDP1 CPT 18µM, Six1-Eya2 inh inconclusive
CC1CCN(S(=O)(=O)c2ccc3c(c2)C(Cl)(Cl)C(=O)N3)CC1	DT40 TDP1 no CPT 16µM, DT40 TDP1 CPT 10µM (no result: TDP1 block)
Fc1ccc(-n2c(=S)[nH]c3cccnc32)cc1	DT40 TDP1 no CPT inconclusive (no result: TDP1 block)
CCCn1nc(C(=O)N2CC(=O)Nc3ccccc32)c2ccccc2c1=O	DT40 TDP1 no CPT 14.6µM, DT40 TDP1 CPT 20.6µM
COc1ccc(-c2nc(SCC(=O)NC3CCCC3)c(-c3ccc(F)cc3)[nH]2)cc1OC	DT40 TDP1 no CPT inconclusive, DT40 TDP1 CPT inconclusive (no result: IL-1B inflam inh, CtBP-E1A inh, Six1-Eya2 inh)
COc1cc2c(cc1OC)n(CC(=O)Nc1ccc(C)cc1C)c(=O)n1nc(-c3ccccc3)nc21	none (no result: IL-1B inflam inh, CtBP-E1A inh, Six1-Eya2 inh)
O=C(Cn1cc(C(F)(F)F)ccc1=O)N1CCc2ccccc2C1	none
CC(C)CC1C(=O)N(Cc2cn(CCC3OCCCO3)nn2)CCS(=O)(=O)N1Cc1ccc(-c2ccncc2)cc1 (stereo not drawn)	DT40 TDP1 no CPT 18µM, DT40 TDP1 CPT 16µM (no result: TDP1 block)
CC(C)n1nc(C(=O)OCC(=O)N2CC(=O)Nc3ccccc32)c2ccccc2c1=O	none (no result: CtBP-E1A inh)
Cc1ccccc1NC(=S)NC(=O)c1cc(-c2ccccc2)nc2ccccc12	DT40 TDP1 no CPT inconclusive, DT40 TDP1 CPT inconclusive
O=C(c1ccc(COc2ccccc2Br)o1)N1CCCCCC1	DT40 TDP1 no CPT inconclusive, DT40 TDP1 CPT 21µM
COc1ccccc1C1CCN(Cc2cccc3ccccc23)CC1	DT40 TDP1 no CPT 16.4µM, DT40 TDP1 CPT inconclusive (no result: TDP1 block)
O=[N+]([O-])c1cccc(/C=N\N=C2c3ccccc3-c3ccccc32)c1O	DT40 TDP1 no CPT 16.4µM, DT40 TDP1 CPT inconclusive
COCCCNC(=O)C[C@@H]1C[C@@]2(C(=O)OC)CCCCC=C2N(Cc2ccccc2)C1=O	none (no result: TDP1 block)
